Measured values reported in PubChem BioAssay AID687001 (Broad Institute, 2013).
Measured potencies and affinities stand elsewhere. The source made the active and inactive calls.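 How the source made its calls: active means signal-lowering compounds whose fitted half-maximal concentration is at or below twice the top tested dose in every run; inconclusive means runs disagree, flat 30 to 70% inhibition, or poor curve fit; inactive means the rest.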

target: Protein S100-A4 (Homo sapiens) (UniProt P26447); experiment: human S100A4 peptide interaction inhibition curves – biochemical, fluorescence polarization, cherry-picked hits, dose response (AID 687001); conditions: FP, S100A4/TAMRA-myosin IIA peptide binding; series mostly up to 11 µM
Sequence (P26447 whole entry, looked up): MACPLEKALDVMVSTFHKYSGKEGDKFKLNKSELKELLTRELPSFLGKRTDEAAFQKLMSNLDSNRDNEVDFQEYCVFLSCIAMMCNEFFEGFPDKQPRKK

outcome, inactive:
Cc1ccnc(NC(=O)C(C)N2C(=O)c3ccccc3S2(=O)=O)c1 (centres undefined)
CNC[C@@H]1OCCCC[C@H](C)Oc2ccc(NS(C)(=O)=O)cc2C(=O)N([C@@H](C)CO)C[C@@H]1C
CC(OC(=O)/C=C/c1cccs1)C(=O)NC1CCCCC1C (centres undefined)
COC(=O)c1ccc(NC(=O)C2CCCN2C(=O)Nc2cccc(C(C)=O)c2)cc1 (centres undefined)
C#CCOCCOCCOCCNc1nc(N2CCN(C(=O)[C@H]([C@@H](C)CC)n3cc(CCCCN)nn3)CC2)nc(N2CCN(C(=O)[C@H](C)n3cc(CCC(=O)O)nn3)CC2)n1
O=C(C[C@H]1C[C@H]2c3cc(NC(=O)Cc4ccncc4)ccc3O[C@H]2[C@H](CO)O1)NCc1ccccn1
C[C@H](CO)N1C[C@H](C)[C@H](CN(C)Cc2ccccc2)Oc2ccc(NS(=O)(=O)c3ccccc3)cc2CC1=O
CCOc1cc(S(=O)(=O)N2CCC(c3nc4ccccc4s3)CC2)c(OCC)cc1S(=O)(=O)N1CCCCC1
CCCCCN(C(=O)CCC(=O)OCC(=O)Nc1cccc(SC)c1)c1c(N)n(CCCC)c(=O)[nH]c1=O
Nc1nnc(COc2ccc(Br)cc2Br)s1
Cc1[nH]c2ccccc2c1CC(=O)Nc1ccc(Nc2cccnc2)c(Br)c1
CCc1ccc(C(=O)NNC(=O)c2c(CC)noc2C)cc1
CC(C)NC(=O)N1[C@@H](CO)[C@@H](c2ccccc2)C12CN(C(=O)Cc1cccnc1)C2
O=S(=O)(NCC(c1ccc2c(c1)OCO2)N1CCN(c2ccccc2)CC1)c1ccccc1 (centres undefined)
O=C(NCCC1CCCCN1S(=O)(=O)c1cccs1)C(=O)Nc1ccc(F)cc1 (centres undefined)
C[C@@H]1CN([C@@H](C)CO)C(=O)c2cc(NC(=O)NC3CCCCC3)ccc2O[C@@H](C)CCCCO[C@@H]1CN(C)S(=O)(=O)c1cn(C)cn1
CCCC(=O)Nc1ccc2c(c1)OC[C@@H](C)N(C(=O)c1cnccn1)C[C@@H](C)[C@H](OC)CN(C)C2=O
O=C(C[C@H]1CC[C@H]2NC[C@H](O)COC[C@@H]2O1)NCCN1CCCCC1
COc1ccc(S(=O)(=O)Nc2ccc3c(c2)C(=O)N([C@@H](C)CO)C[C@@H](C)[C@H](CN(C)C(=O)Nc2ccccc2)OCCCC[C@@H](C)O3)cc1
NC(=O)c1cc(S(=O)(=O)Nc2cccc(Cl)c2)cs1
C[C@@H]1CN([C@H](C)CO)C(=O)Cc2cc(NC(=O)Nc3ccc(C(F)(F)F)cc3)ccc2O[C@H]1CN(C)Cc1ccc2c(c1)OCO2
COc1ccccc1CNc1nc(C)c(C(C)=O)s1
CCC(=O)N1C[C@H](O)COC[C@H]2O[C@H](CC(=O)NCc3cc(F)cc(F)c3)CC[C@@H]21
CCCC(=O)Nc1ccc2c(c1)C(=O)N(C)C[C@H](OC)[C@H](C)CN(Cc1ccccc1)[C@@H](C)CO2
C[C@H]1CN([C@@H](C)CO)C(=O)c2cc(C#CC3CCCCC3)cnc2O[C@H]1CN(C)Cc1cncnc1
Cc1ccc(C(=O)N2CCN(c3ccc([N+](=O)[O-])c(N4CCOCC4)c3)CC2)cc1
COc1ccc(S(=O)(=O)N2CCCCC2)cc1NC(=O)CCOc1cc(C)ccc1C
CO[C@H]1CN(C)C(=O)c2cc(NC(C)=O)ccc2OC[C@H](C)N(Cc2ccccn2)C[C@H]1C
COc1ccc(-c2cc(C(=O)NC3CC3)c3ccccc3n2)cc1
O=C(C[C@H]1C[C@@H]2c3cc(NC(=O)C4CCOCC4)ccc3O[C@@H]2[C@H](CO)O1)NCCN1CCCCC1
C[C@H](NC(=O)C[C@H]1C[C@@H]2c3cc(NC(=O)CN(C)C)ccc3O[C@@H]2[C@H](CO)O1)c1ccccc1
CNC[C@H]1Oc2c(NC(=O)Nc3ccc(C(F)(F)F)cc3)cccc2C(=O)N([C@@H](C)CO)C[C@H]1C
C=C(C)n1c(=O)n(Cc2ccccc2C)c2ccccc21
C[C@@H]1CN([C@H](C)CO)C(=O)c2cc(-c3ccc(F)cc3)cnc2O[C@H]1CN(C)Cc1cncnc1
O=C(NCCc1ccco1)C(=O)NCC1OCCCN1S(=O)(=O)c1cc(F)ccc1F (centres undefined)
CCCNC(=O)[C@@H]1[C@@H](CO)[C@@H]2Cn3c(cccc3=O)[C@@H]2N1C(=O)C1CCC1
CC(C)CC1C(=O)N(Cc2cn(CC3CCCCC3)nn2)CCS(=O)(=O)N1Cc1ccc(-c2ccc(Cl)cc2)cc1 (centres undefined)
CCOc1cc(CNCc2ccccc2)ccc1OCc1ccc(Cl)cc1
CCN1CCN(c2ccc(N3CCN(S(=O)(=O)c4ccc(C)c([N+](=O)[O-])c4)CC3)nn2)CC1
